Assay [1] is described as follows: qHTS profiling of the MIPE4 collection as inhibitors of Plasmodium falciparum (3D7) proliferation (AID 743344).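 Further: scaled between DMSO vehicle wells and 0.29 µM artemisinin as full inhibition.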 The note with it: P. falciparum 3D7 in erythrocytes, SYBR Green DNA fluorescence, 72 h; at 28.5 µM. Put shortly: (§1)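 Erythrocytes infected with P. falciparum (0.3% parasitemia, 2.5% hematocrit) incubated with compounds 72 h at 37 C, 5% CO2. Lysis with saponin/Triton buffer containing SYBR Green I, overnight at room temperature in the dark; DNA fluorescence (485/535 nm) normalised to 0.29 uM artemisinin and DMSO.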
For orientation: qHTS replaces the single test concentration by a dilution series.

The nature of assay [2]: qHTS profiling of the MIPE4 collection as inhibitors of Plasmodium falciparum (DD2) proliferation (AID 743345). The note with it: P. falciparum Dd2 in erythrocytes, SYBR Green DNA, 72 h; at 28.5 µM unless noted. The method in brief:
as §1

A short description of assay [3]: qHTS profiling of the MIPE4 collection as inhibitors of Plasmodium falciparum (DD2) proliferation (Rep 2) (AID 743346). As to conditions: P. falciparum Dd2 in erythrocytes, SYBR Green DNA, 72 h; at 28.5 µM. The method in brief: as §1
The nature of assay [4]: qHTS profiling of the MIPE4 collection as inhibitors of Plasmodium falciparum (HB3) proliferation (AID 743347).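 Further: plate controls were DMSO vehicle wells for no effect and artemisinin wells for full effect.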 The note with it: P. falciparum HB3 in erythrocytes, SYBR Green DNA, 72 h; at 28.5 µM. Put shortly: as §1
Assay [5] in a line: qHTS Assay for Identifying Gametocytocidal Compounds (AID 743244; active means well fitted curve in the direction sought with a large enough effect; an effect the other way counts as inactive or inconclusive; further: potency means the concentration at half of the fitted maximal effect;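 on max response: on the % scale 0 is the no-effect control and ±100 the full control effect; actives lower the fluorescent signal which means gametocytes are killed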). As to conditions: P. falciparum 3D7 stage III-V gametocytes, alamarBlue, 72 h; max response: stronger effect = lower value. The method in brief: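 In this qHTS viability screen, late-stage 3D7 gametocytes are incubated with compound for 72 h, then with alamarBlue for 24 h; reduced resorufin fluorescence marks killing.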

A short description of assay [6]: qHTS profiling for inhibitors of Plasmodium falciparum (3D7) proliferation (AID 743322).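 Further: infected erythrocytes exposed to compound for 72 h before lysis; 100% = DMSO vehicle wells and 0% = 0.29 µM artemisinin.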 As to conditions: P. falciparum 3D7 proliferation; at 28.7 µM (top of the series) unless noted. The method in brief: as §1
Assay [7] can be described thus: qHTS profiling for inhibitors of Plasmodium falciparum (DD2) proliferation (AID 743323). As to conditions: lower = more inhibition; at 28.7 µM (top of the series) unless noted. Put shortly: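 P. falciparum Dd2-infected erythrocytes (0.3% parasitemia, 2.5% hematocrit) exposed 72 h at 37 C, 5% CO2. Lysis with SYBR Green, overnight at room temperature, fluorescence 485/535 nm; normalized to 0.29 uM artemisinin and DMSO.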

Assay [8] is described as follows: qHTS profiling for inhibitors of Plasmodium falciparum (HB3) proliferation (AID 743324; active means well fitted curve in the direction sought with a large enough effect; an effect the other way counts as inactive or inconclusive;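 further: 100% = DMSO vehicle wells and 0% = artemisinin-treated control wells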). As to conditions: Plasmodium falciparum HB3 blood-stage proliferation; at 28.7 µM (top of the series) unless noted. The method in brief:
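P. falciparum HB3 grown in erythrocytes (0.3% parasitemia, 2.5% hematocrit final) with compound for 72 h at 37 C, 5% CO2. Parasite DNA detected by SYBR Green after saponin/triton lysis overnight; normalized to 0.29 uM artemisinin and DMSO.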

Results filed as inconclusive are left out. Calls of active or inactive are those of the source. Unless noted, how the calls were made is not given here.

For the compound `C=C[C@@H]1CN2CCC1C[C@@H]2[C@@H](O)c1ccnc2ccccc12` (stereo partly specified), the parasite growth, % of DMSO control in assay [1] came to 15.2%. In addition, the parasite growth remaining, % of DMSO control (lower = more inhibition) in assay [2] came to 21.4%. Further, the parasite growth, % of control (lower = inhibition) in assay [3] came out at 45.8%. Further, the growth, % of control in assay [4] worked out at 17.3%.
As for `CC1CC(C)C(=O)C(C(O)CC2CC(=O)NC(=O)C2)C1` (stereo unspecified), in assay [5], the Potency is 1520 nM (active). Also, in assay [6], the remaining parasite growth % (stronger effect = lower value) came out at 0.131% [at 57.5 µM]. The compound also came in with an activity, percent of control in assay [7] of 0.244% [at 57.5 µM]. In addition, the remaining proliferation (% of control), lower = more inhibition in assay [8] is -0.376% [at 57.5 µM].
`COc1ccc(C(=O)c2c(C)n(CCN3CCOCC3)c3cc(I)ccc23)cc1`: the parasite growth, % of DMSO control in assay [1] came out at 44.6%. Also, the parasite growth remaining, % of DMSO control (lower = more inhibition) in assay [2] was found to be 85%. In assay [3], this compound returned a parasite growth, % of control (lower = inhibition) of 35.4%. Further, the growth, % of control in assay [4] was 33.7%.
On to `COc1ccc2c(c1)CC[C@H]1[C@@H]2CC[C@]2(C)[C@@H](NCCCCCCN3C(=O)C=CC3=O)CC[C@H]12`, for which the Potency in assay [5] is 9350 nM (active). Besides, in assay [6], the remaining parasite growth % (stronger effect = lower value) stood at 86.3%. The same compound yielded an activity, percent of control in assay [7] of 73.1%. Moreover, the remaining proliferation (% of control), lower = more inhibition in assay [8] was 50.7%. For the same compound, the parasite growth, % of DMSO control in assay [1] is 62.7%. Also, the parasite growth, % of control (lower = inhibition) in assay [3] worked out at 37.3%. The compound also had a growth, % of control in assay [4] of 77.6%.
Regarding `Cc1ccccc1-n1c(Cn2cnc3c(N)ncnc32)nc2cccc(C)c2c1=O`, the max response in assay [5] was 15.4% (inactive). Moreover, the remaining parasite growth % (stronger effect = lower value) in assay [6] came to 43.1%. Besides, the activity, percent of control in assay [7] was determined as 37.6%. Besides, the remaining proliferation (% of control), lower = more inhibition in assay [8] was 24.9%. In addition, the parasite growth, % of DMSO control in assay [1] stood at 5.28%. The parasite growth remaining, % of DMSO control (lower = more inhibition) in assay [2] amounted to 12.7%. In addition, in assay [3], the parasite growth, % of control (lower = inhibition) was 6.97%. The compound further returned a growth, % of control in assay [4] of 2.42%.
In turn, `O=C(NCC1CCOCC1)c1cnc(Nc2ccc(Cl)cc2Cl)nc1C(F)(F)F` had a parasite growth, % of DMSO control in assay [1] of 52.4%. In assay [2], the parasite growth remaining, % of DMSO control (lower = more inhibition) came out at 102%. Besides, in assay [3], the parasite growth, % of control (lower = inhibition) is 52.2%. In assay [4], this compound registered a growth, % of control of 49.9%.
For `CN[C@@H](C)C(=O)N[C@H]1CCCC[C@H]2CC[C@@H](C(=O)N[C@@H](c3ccccc3)c3cn(CCCCc4ccc(CCCCn5cc([C@@H](NC(=O)[C@@H]6CC[C@@H]7CCCC[C@H](NC(=O)[C@H](C)NC)C(=O)N76)c6ccccc6)nn5)cc4)nn3)N2C1=O`, the Potency in assay [5] is 2640 nM (active).
For the compound `CC(C)[C@]12O[C@H]1[C@@H]1O[C@]13[C@]1(O[C@H]1C[C@H]1C4=C(CC[C@@]13C)C(=O)OC4)[C@@H]2O`, in assay [5], the max response is -3.04% (inactive). Besides, the remaining parasite growth % (stronger effect = lower value) in assay [6] came to 103%. For the same compound, the activity, percent of control in assay [7] turned out to be 96.4%. Also, the remaining proliferation (% of control), lower = more inhibition in assay [8] was 95.4%.

The values are drawn from PubChem BioAssay (NCATS).
